Where “and” joins values, the source holds several entries; their conditions need not be identical. Identical values can stand only once. Results filed as inconclusive are left out. Calls of active or inactive are those of the source. Unless noted, calls come from the whole dose curve; as a rule, active = well fitted curve in the direction sought with a large enough effect; inconclusive = small, poorly fitted or top-dose-only effect, or another doubt; inactive = no such curve, though single readings can be large; an effect the other way counts as inactive or inconclusive.
How the values were obtained:
[1] = molecular target: Thioredoxin reductase 1, cytoplasmic (Rattus norvegicus) (UniProt O89049); experiment: qHTS Assay for Substrates of Mammalian Selenoprotein Thioredoxin Reductase 1 (TrxR1) (AID 488772);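 note: NADPH fluorescence in the first read after selenite addition and not the 8 min delta; series mostly up to about 57 µM; 0% is about no effect; a drop in NADPH fluorescence below the no-compound background marks a TrxR1 substrate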
In short: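 Quantitative HTS in Tris-HCl buffer at pH 7.5 with EDTA and Tween-20, using rat TrxR1, 400 uM NADPH and 400 uM selenite (final). A fall in initial NADPH fluorescence relative to background marked substrate behaviour.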

[2] = molecular target: Thioredoxin reductase 1, cytoplasmic (Rattus norvegicus) (UniProt O89049); experiment: qHTS Assay for Inhibitors of Mammalian Selenoprotein Thioredoxin Reductase 1 (TrxR1) (AID 488773); conditions: Potency: inhibition;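 note: drop in NADPH fluorescence over an 8 min run after selenite addition; series mostly up to about 57 µM; % is set by controls: 0 for no effect and ±100 for the full control effect; nearly all actives have a fitted effect of over 40% in size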
In short: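 Steps: enzyme (90 nM) plus NADPH (400 uM final), 5 min at ~22 deg C; compound added, 15 min; selenite (400 uM final) added; fluorescence followed for 8 min. Concentration-response curves derived from the normalized delta values.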

[3] = molecular target: Flap endonuclease 1 (Homo sapiens) (UniProt P39748); experiment: qHTS Validation Assay for the Inhibitors of Human Flap endonuclease 1 (FEN1) (AID 488816); note: potency is the fitted concentration of half-maximal effect
Flap endonuclease 1 (Homo sapiens), sequence (P39748 whole entry, looked up): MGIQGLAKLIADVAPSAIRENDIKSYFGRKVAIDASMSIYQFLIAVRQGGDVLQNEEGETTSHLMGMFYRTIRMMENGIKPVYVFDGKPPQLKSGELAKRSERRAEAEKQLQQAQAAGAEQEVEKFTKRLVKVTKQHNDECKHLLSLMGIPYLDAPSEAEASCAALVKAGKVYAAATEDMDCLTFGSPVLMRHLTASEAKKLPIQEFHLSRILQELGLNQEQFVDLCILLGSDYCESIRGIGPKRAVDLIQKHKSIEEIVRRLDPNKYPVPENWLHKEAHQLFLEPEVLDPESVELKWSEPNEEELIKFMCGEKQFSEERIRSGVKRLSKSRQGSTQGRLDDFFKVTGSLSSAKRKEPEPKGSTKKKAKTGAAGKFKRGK
In short: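 FEN1, dispensed as a 10 nM reagent, was preincubated with pin-transferred compounds for 15 min at room temperature before substrate was added (50 nM final). Plates were read at 0 and 15 min, and a four-parameter Hill equation was fitted to the concentration-response data.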

[4] = molecular target: M-phase phosphoprotein 8 (Homo sapiens) (UniProt Q99549); experiment: qHTS Validation Assay for Inhibitors for MPP8 Chromodomain Interactions with Methylated Histone Tails (AID 488949); note: nearly all actives have a fitted effect of over 55% in size; note: potency is the fitted concentration of half-maximal effect
In short: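 50 nM MPP8 + 50 nM b-H3K9me3 peptide, PBS pH 7.4/0.01% Tween-20, 30 min RT; + cpd 30 min RT; + AlphaScreen donor/Ni-chelate acceptor beads 10 ug/mL final, 30 min dark; luminescence read.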

[5] = molecular target: Chromobox protein homolog 1 (Homo sapiens) (UniProt P83916); experiment: qHTS Validation Assay for Inhibitors of HP1-beta Chromodomain Interactions with Methylated Histone Tails (AID 488953); note: nearly all actives have a fitted effect of over 50% in size; note: potency is the fitted concentration of half-maximal effect
Chromobox protein homolog 1 (Homo sapiens), sequence (P83916 whole entry, looked up): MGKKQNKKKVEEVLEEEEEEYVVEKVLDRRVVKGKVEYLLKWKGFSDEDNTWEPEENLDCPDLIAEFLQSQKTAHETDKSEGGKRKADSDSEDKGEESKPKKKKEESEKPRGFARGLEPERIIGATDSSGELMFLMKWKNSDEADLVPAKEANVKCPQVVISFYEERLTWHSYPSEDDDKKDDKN
In short: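 HP1-beta (50 nM) was preincubated 30 min at room temperature with biotinylated H3(1-18)K9me3 peptide (50 nM) in PBS pH 7.4, 0.01% Tween-20, then with compounds 30 min. AlphaScreen signal was read after streptavidin donor/nickel chelate acceptor beads (10 ug/mL final).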

[6] = molecular target: Methanococcus maripaludis chaperonin (MmCpn) (UniProt Q6LX38); experiment: High-Throughput Screening for Modulators of Cytosolic Chaperonin Activity: MmCpn Primary Screen (AID 488978);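 note: 50 nM MmCpn enzyme hydrolysing 30 µM ATP at 37 °C; 0% is about no effect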
In short: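 Steps: chaperonin 50 nM final; add compound, 5 min RT; start with ATP, 30 uM final; hold 10 min at 37C; add ADP Transcreener HTRF reagent, 5 min; read ex 320, em 590 and 665 nm.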

[7] = molecular target: Transient receptor potential cation channel subfamily V member 1 (Homo sapiens) (UniProt Q8NER1); experiment: HTS Assay for Compounds that Act as Enhancers of the Vanilloid Receptor 1 (AID 488979); note: 0% is about no effect
In short: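 TRPV1-expressing cells loaded with Fluo-8 calcium dye; compounds added and calcium influx read kinetically for 3 min (agonist phase), then capsaicin at EC20 added and read 2 min more for enhancement. Fluorescence ex 480/em 520 nm.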

[8] = molecular target: Thyrotropin receptor (Homo sapiens) (UniProt P16473); experiment: qHTS Assay for Antagonists of the Thyroid Stimulating Hormone Receptor (AID 488980); note: series mostly up to about 58 µM; 0% is about no effect
Thyrotropin receptor (Homo sapiens), sequence (P16473 whole entry, looked up): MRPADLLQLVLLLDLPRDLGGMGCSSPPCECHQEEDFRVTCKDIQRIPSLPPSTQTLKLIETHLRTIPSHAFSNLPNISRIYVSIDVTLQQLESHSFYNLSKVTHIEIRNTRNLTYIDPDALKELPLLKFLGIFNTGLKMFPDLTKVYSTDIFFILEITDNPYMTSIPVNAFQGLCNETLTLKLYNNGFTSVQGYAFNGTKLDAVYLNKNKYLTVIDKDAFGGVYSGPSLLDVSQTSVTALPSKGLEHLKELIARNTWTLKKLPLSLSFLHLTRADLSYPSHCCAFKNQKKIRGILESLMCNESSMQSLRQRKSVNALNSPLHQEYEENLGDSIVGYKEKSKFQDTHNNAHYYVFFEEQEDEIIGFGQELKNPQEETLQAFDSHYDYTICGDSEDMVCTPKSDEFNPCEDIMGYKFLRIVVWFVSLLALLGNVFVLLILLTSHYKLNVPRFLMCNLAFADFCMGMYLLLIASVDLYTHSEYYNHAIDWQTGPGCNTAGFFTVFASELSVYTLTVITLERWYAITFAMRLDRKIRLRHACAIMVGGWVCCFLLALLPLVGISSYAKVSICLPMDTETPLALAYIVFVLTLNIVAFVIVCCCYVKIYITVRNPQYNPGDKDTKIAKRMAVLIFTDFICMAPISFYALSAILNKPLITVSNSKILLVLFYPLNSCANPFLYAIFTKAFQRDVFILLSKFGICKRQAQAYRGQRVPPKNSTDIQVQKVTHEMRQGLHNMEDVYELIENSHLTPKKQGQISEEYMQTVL
In short: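 Readout is cAMP by HTRF competition between cellular cAMP and cAMP-d2 for a cryptate-labelled antibody. Antagonism was assessed in TSHR-transfected HEK293 cells stimulated with 4 nM TSH (EC80, final) in the presence of RO 20-1724.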

[9] = molecular target: D(1A) dopamine receptor (Homo sapiens) (UniProt P21728); experiment: HTS Assay for Allosteric Agonists of the Human D1 Dopamine Receptor: Primary Screen for Agonists (AID 488981); note: 0% is about no effect
D(1A) dopamine receptor (Homo sapiens), sequence (P21728 whole entry, looked up): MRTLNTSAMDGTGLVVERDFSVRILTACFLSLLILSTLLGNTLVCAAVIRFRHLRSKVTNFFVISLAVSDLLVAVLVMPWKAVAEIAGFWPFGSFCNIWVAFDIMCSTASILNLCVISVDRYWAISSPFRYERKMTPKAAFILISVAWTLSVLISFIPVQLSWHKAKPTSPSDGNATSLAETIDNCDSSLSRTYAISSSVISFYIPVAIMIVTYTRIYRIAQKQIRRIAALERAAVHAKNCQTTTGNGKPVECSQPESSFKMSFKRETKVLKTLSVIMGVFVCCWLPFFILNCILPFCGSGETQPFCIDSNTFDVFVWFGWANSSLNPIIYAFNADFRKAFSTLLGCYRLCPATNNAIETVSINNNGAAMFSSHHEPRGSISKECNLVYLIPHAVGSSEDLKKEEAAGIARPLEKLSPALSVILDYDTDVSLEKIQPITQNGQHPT
In short: (§1)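 Tetracycline-induced HEK293 T-REx cells force-coupled to calcium signalling were incubated overnight at 30 C and dye-loaded at room temperature. Calcium flux over 180 s after compound addition flagged agonists; a further 180 s read after EC20 dopamine flagged potentiators.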

[10] = molecular target: D(1A) dopamine receptor (Homo sapiens) (UniProt P21728); experiment: HTS Assay for Allosteric Agonists of the Human D1 Dopamine Receptor: Primary Screen for Potentiators (AID 488982); note: 0% is about no effect
In short: as §1

[11] = molecular target: D(1A) dopamine receptor (Homo sapiens) (UniProt P21728); experiment: HTS Assay for Allosteric Agonists of the Human D1 Dopamine Receptor: Primary Screen for Antagonists (AID 488983);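 note: calcium flux response to an EC80 dopamine challenge measured with no-wash dye; % is set by controls: 0 for no effect and ±100 for the full control effect; nearly all actives have a fitted effect of over 65% in size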
In short: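 Tetracycline-induced HEK293 T-REx cells expressing force-coupled D1 were plated overnight at 30 C, dye-loaded for calcium, and read kinetically. Compounds were pinned in, then an EC80 dopamine challenge followed after 180 s to reveal antagonism.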

[12] = molecular target: ATP-dependent 6-phosphofructokinase (Trypanosoma brucei brucei) (UniProt O15648); experiment: qHTS Assay to Find Inhibitors of T. brucei phosphofructokinase: hit validation (AID 492961); note: potency is the fitted concentration of half-maximal effect
In short: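 Percent activity derived from corrected luminescence, normalized between 0x and 1x enzyme controls, then fitted to concentration-response curves. Conditions: 1.25 nM PFK, 0.1 mM ATP, 0.5 mM F6P, 45 min RT.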

[13] = Validation screen for small molecules that induce genotoxicity in human embryonic kidney (HEK293T) cells expressing luciferase-tagged ELG1 (AID 493106); note: 0% is about no effect
In short: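 HEK293T cells expressing luciferase-tagged ELG1 were exposed to compound or DMSO vehicle for 16 hr at 37 °C, 5% CO2. Genotoxic stress raises ELG1 levels, so increased luciferase signal after ONE-Glo addition and 30 min at room temperature marks hits.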

[14] = molecular target: ATPase family AAA domain-containing protein 5 (Homo sapiens) (UniProt Q96QE3); experiment: Validation screen for small molecules that inhibit ELG1-dependent DNA repair in human embryonic kidney (HEK293T) cells expressing luciferase-tagged ELG1 (AID 493107); note: nearly all actives have a fitted effect of over 70% in size; note: potency is the fitted concentration of half-maximal effect
ATPase family AAA domain-containing protein 5 (Homo sapiens), sequence (Q96QE3 whole entry, looked up, the tested form may be a part): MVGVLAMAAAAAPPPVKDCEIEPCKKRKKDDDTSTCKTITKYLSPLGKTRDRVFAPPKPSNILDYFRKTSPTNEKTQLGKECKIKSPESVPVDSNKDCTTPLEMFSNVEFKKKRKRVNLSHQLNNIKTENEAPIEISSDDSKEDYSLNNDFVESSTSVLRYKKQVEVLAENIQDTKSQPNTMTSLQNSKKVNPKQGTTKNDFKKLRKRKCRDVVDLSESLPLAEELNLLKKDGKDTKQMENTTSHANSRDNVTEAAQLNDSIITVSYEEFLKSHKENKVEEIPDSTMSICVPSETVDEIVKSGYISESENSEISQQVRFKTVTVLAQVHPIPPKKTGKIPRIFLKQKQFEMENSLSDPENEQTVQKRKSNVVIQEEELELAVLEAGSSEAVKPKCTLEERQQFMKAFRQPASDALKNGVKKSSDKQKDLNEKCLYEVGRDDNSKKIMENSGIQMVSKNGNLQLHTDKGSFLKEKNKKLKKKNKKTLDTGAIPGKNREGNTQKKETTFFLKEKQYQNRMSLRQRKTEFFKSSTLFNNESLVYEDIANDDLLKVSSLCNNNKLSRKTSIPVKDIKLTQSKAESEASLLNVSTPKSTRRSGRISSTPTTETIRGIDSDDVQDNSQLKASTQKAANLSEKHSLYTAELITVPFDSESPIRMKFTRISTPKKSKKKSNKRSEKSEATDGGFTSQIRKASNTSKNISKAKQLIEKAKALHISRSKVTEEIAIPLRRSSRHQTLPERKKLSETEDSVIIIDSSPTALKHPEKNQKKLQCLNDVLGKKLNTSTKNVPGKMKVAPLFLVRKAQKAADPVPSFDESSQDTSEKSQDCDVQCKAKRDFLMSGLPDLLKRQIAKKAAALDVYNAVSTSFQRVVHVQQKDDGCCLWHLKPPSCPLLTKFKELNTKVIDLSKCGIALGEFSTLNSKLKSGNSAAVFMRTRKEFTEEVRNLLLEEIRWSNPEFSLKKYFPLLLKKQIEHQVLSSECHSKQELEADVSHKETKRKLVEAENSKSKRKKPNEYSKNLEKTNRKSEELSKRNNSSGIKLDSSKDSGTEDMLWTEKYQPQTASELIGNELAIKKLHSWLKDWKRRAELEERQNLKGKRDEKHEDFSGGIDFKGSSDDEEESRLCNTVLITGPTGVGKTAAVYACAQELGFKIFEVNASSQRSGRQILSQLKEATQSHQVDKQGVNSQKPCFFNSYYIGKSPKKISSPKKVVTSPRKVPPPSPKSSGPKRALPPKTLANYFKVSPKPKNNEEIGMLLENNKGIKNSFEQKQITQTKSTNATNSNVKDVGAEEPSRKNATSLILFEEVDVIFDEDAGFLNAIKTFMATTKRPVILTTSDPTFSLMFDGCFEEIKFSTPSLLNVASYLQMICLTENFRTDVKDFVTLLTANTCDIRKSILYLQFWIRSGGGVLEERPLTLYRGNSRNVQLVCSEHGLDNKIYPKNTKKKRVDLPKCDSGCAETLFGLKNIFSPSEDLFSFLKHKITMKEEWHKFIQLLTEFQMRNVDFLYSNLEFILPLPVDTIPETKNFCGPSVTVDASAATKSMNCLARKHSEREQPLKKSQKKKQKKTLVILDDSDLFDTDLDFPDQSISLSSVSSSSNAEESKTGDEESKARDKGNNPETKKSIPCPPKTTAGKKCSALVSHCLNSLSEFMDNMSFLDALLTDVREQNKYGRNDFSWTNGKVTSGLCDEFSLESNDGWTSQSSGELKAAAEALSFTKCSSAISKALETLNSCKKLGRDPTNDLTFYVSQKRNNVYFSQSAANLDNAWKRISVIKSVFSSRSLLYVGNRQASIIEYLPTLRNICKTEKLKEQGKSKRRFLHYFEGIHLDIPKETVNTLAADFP
In short: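 HEK293T cells expressing luciferase-tagged ELG1 were co-treated with 5-fluorouridine and compound or DMSO for 16 hr at 37 °C, 5% CO2. Luciferase activity was then read with ONE-Glo after 30 min at room temperature; suppressed signal indicates blocked ELG1 function.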

[15] = molecular target: Thyrotropin-releasing hormone receptor (Homo sapiens) (UniProt P34981); experiment: qHTS for Small Molecule Agonists and Allosteric Enhancers of Human TRH Receptor: Validation Screen for Agonists (AID 493127;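 active = calcium activation more than 3 SD above the typical response in the agonist read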;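 note: intracellular calcium rise by fluo-8 fluorescence before TRH EC20 addition; 0% is about no effect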); conditions: TRH receptor agonist cell assay; at 2 µM; stronger effect = higher value
Thyrotropin-releasing hormone receptor (Homo sapiens), sequence (P34981 whole entry, looked up): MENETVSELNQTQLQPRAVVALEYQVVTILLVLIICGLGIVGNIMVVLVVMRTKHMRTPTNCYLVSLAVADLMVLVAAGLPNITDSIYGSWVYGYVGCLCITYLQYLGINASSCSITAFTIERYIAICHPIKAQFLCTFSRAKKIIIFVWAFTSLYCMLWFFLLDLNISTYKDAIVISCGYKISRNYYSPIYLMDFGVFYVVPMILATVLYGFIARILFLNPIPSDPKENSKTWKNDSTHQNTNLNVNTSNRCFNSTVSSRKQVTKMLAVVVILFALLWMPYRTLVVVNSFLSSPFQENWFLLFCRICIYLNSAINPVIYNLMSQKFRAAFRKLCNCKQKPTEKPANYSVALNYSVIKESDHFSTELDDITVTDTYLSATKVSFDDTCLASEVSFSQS
In short: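 TRHR-expressing cells were plated overnight in serum-containing medium, then loaded with fluo-8 calcium dye at room temperature for 30 min–1.5 h. After a 10 s baseline, compound was pin-transferred and calcium fluorescence (ex 480/em 530) read kinetically for agonist response.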

[16] = qHTS for Inhibitors of Cell Surface uPA Generation: Validation Assay (AID 493164);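 note: RAW 264.7 macrophage cells exposed to compound for 18 h; 0% is about no effect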
In short: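 RAW 264.7, 4000 cells/well, o/n plating; cpd 7-pt 1:5 dilution 2.45 nM–38.3 uM final; 18 h, 37 C/5% CO2; ATP-Lite, 5 s luminescence exposure.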

[17] = molecular target: Galactokinase (Homo sapiens) (UniProt P51570); experiment: qHTS Validation Assay for Inhibitors of Human Galactokinase (GALK) (AID 493189); note: potency is the fitted concentration of half-maximal effect
Galactokinase (Homo sapiens), sequence (P51570 whole entry, looked up): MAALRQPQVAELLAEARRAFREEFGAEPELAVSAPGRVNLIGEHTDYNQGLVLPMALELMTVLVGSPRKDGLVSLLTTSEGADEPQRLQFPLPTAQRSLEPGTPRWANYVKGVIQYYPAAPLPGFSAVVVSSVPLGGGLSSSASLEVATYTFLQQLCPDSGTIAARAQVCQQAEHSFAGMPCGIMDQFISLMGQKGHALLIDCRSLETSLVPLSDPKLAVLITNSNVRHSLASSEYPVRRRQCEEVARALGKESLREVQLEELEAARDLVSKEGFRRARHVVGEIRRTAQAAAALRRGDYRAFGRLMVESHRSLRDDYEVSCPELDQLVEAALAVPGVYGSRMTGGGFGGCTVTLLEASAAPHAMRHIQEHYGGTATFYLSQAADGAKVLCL
In short: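 5 nM GALK / 100 uM galactose / 35 uM ATP, 20 mM HEPES pH8.0, 5 mM MgCl2, 60 mM NaCl, 1 mM DTT, 0.01% BSA (final). RT 1 h; Kinase-Glo Plus luminescence.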

[18] = Validation screen for small molecules that induce DNA re-replication in SW480 colon adenocarcinoma cells (AID 504364); note: 0% is about no effect
In short: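 SW480 cells seeded at 250 per well were exposed to compound or DMSO for 48 hr at 37 C, 5% CO2, then stained with Hoechst for 40 min. DNA content per nucleus was imaged (405 nm ex, 500-530 nm em).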

[19] = Nrf2 qHTS screen for inhibitors: Validation (AID 493153; active = well fitted inhibition curve with a large enough effect in the main read-out, with a control signal flat, not every such curve was filed as active); conditions: Potency: luciferase luminescence; viability change: measured here: cytotoxicity max response
In short: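 A549 cells carrying an ARE-driven firefly luciferase reporter, in 5% FBS OPTI-MEM, were treated with compounds in concentration-response for 18-24 h at 37°C. Viability was read by CellTiter-Fluor fluorescence, then Nrf2 activity by luciferase luminescence.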

[20] = molecular target: Tyrosyl-DNA phosphodiesterase 1 (Homo sapiens) (UniProt Q9NUW8); experiment: Confirmation Assay for Inhibitors of Tyrosyl-DNA Phosphodiesterase (TDP1) (AID 489007); conditions: recombinant human TDP1 enzymatic activity, dose-response; note: potency is the fitted concentration of half-maximal effect; nearly all actives have a fitted effect of over 40% in size
Tyrosyl-DNA phosphodiesterase 1 (Homo sapiens), sequence (Q9NUW8 whole entry, looked up): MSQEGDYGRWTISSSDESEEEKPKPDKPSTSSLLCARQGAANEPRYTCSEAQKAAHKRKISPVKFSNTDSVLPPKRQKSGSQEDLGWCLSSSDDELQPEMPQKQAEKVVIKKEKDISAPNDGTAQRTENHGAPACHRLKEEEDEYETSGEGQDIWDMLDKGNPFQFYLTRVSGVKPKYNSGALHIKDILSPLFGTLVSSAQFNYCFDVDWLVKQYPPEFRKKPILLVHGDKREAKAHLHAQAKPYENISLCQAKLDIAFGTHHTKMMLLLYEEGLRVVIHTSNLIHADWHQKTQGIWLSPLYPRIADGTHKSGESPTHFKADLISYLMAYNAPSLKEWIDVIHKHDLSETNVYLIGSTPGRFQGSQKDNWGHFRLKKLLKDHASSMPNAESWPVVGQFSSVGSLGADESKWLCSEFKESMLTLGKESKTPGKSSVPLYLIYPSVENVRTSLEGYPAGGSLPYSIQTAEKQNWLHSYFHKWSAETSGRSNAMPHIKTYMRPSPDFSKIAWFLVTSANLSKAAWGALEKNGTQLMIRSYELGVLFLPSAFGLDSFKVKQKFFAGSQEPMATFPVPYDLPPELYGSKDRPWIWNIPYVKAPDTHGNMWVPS
In short: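 Recombinant E. coli-expressed Tdp1 (1 nM final) was preincubated with compounds 15 min at room temperature, then reacted 5 min with 15 nM 5'-biotin/3'-phosphotyrosine-FITC DNA substrate; cleavage read as loss of AlphaScreen signal (10 ug/ml beads, 10 min).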

O=C1c2c(O)ccc(O)c2C(=O)c2c(NCCNCCO)ccc(NCCNCCO)c21
active: Potency [3] 2.99 µM | Potency [4] 2.82 µM and 6.7 µM | Potency [5] 5.62 µM | Potency [14] 4.61 µM
inactive: outcome [1] | Potency [2] | outcome [6] | outcome [7] | outcome [8] | Potency [9] | Potency [10] | Potency [11] | Potency [12] | Potency [13] | activation [15] 0.938% | outcome [16] | Potency [17] | Potency [18]

CCOC(=O)C(C)(C)Oc1ccc(Cl)cc1
-5.48%: viability change [19]
inactive: outcome [1] | Potency [2] | Potency [3] | Potency [4] | Potency [5] | outcome [6] | outcome [7] | outcome [8] | Potency [9] | Potency [10] | Potency [11] | Potency [13] | Potency [14] | activation [15] -8.94% | Potency [19] | outcome [16] | Potency [17] | Potency [18]

Cc1cn([C@H]2C=C[C@@H](CO)O2)c(=O)[nH]c1=O
0.63%: viability change [19]
inactive: outcome [1] | Potency [2] | Potency [3] | Potency [4] | Potency [5] | outcome [6] | outcome [7] | outcome [8] | Potency [9] | Potency [10] | Potency [11] | Potency [12] | Potency [13] | Potency [19] | outcome [16] | Potency [17] | Potency [18]

CCc1cccc2c3c([nH]c12)C(CC)(CC(=O)O)OCC3 (configuration not stated)
-5.62%: viability change [19]
inactive: outcome [1] | Potency [2] | Potency [3] | Potency [4] | Potency [5] | outcome [6] | outcome [7] | outcome [8] | Potency [9] | Potency [10] | Potency [11] | Potency [13] | Potency [19] | outcome [16] | Potency [17] | Potency [18]

O=C(Nc1ccc([N+](=O)[O-])cc1Cl)c1cc(Cl)ccc1O
inactive: outcome [1] | Potency [2] | Potency [3] | Potency [4] | Potency [5] | outcome [6] | outcome [7] | outcome [8] | Potency [9] | Potency [10] | Potency [13] | outcome [16] | Potency [17]

Cc1ccc(C(=O)Nc2ccc(S(=O)(=O)O)c3cc(S(=O)(=O)O)cc(S(=O)(=O)O)c23)cc1NC(=O)c1cccc(NC(=O)Nc2cccc(C(=O)Nc3cc(C(=O)Nc4ccc(S(=O)(=O)O)c5cc(S(=O)(=O)O)cc(S(=O)(=O)O)c45)ccc3C)c2)c1
-15.2%: viability change [19]
inactive: outcome [1] | Potency [2] | outcome [6] | outcome [7] | outcome [8] | Potency [9] | Potency [10] | Potency [11] | Potency [13] | Potency [14] | activation [15] 0.688% | Potency [19] | outcome [16] | Potency [18]
active: Potency [3] 0.336 µM | Potency [4] 8.91 µM and 1.89 µM | Potency [5] 2 µM | Potency [20] 2.51 µM and 5.62 µM and 1.26 µM | Potency [12] 7.08 µM | Potency [17] 17.8 µM

CN(C)CCCN1c2ccccc2CCc2ccc(Cl)cc21
inactive: outcome [1] | Potency [2] | Potency [3] | Potency [4] | Potency [5] | outcome [6] | outcome [8] | Potency [9] | Potency [10] | Potency [13] | activation [15] 1.88% | Potency [19] | outcome [16] | Potency [17] | Potency [18]
-5.04%: viability change [19]

— PubChem BioAssay (NCATS)
